Sampled rows, rich in hits. Any-hit rate of the full collection: about 4%.
EWS-Fli block: EWS/Fli-driven NR0B1 reporter inhibitors, primary screen, A673 cells, NR0B1 luciferase, luminescence, MLPCN library | 350,000 compounds, 0.67% hits | viability-normalised | AID 651661, 2012 | inhibition, % at 12.6 µM;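 active = mean inhibition of at least 50% after viability correction, with every replicate also passing that limit; inconclusive = mean reaches 50% but only one of two replicates passes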;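 also: firefly luciferase signal divided by Alamar Blue viability fluorescence both relative to DMSO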
TRPM1 prom inh: inhibitors of MITF-dependent TRPM1 promoter reporter, primary screen, cell-based, SK-MEL-5, single point, luciferase. SK-MEL-5 TRPM1 promoter luciferase, 24 h. inhibition, % at 12.5 µM. 330,000 compounds, 0.83% hits. AID 488899, 2010;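 active = mean inhibition across replicates of 60% or more, whatever share of single replicates reaches that level; inconclusive = some that reach 60%, reason not given; inactive = mean inhibition across replicates below 60%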
esBAF inh: Bmi1 luciferase reporter increase in mESCs, primary screen, esBAF inhibitor project, mouse ES cells, Bmi1 luciferase knock-in, single point | AID 602393, 2012 | reporter increase, % at 12.5 µM | 24 h; 100% = twice the neutral-well signal | 350,000 compounds, 2% hits; in the data active = activation above about 40%; inconclusive = no clear call, values can overlap the other calls;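 also: a rise in the Bmi1 reporter signal indicates esBAF inhibition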
MITF act: activators of MITF-driven TRPM1 promoter reporter, primary screen, cell-based, SK-MEL-5, luciferase, single point; SK-MEL-5 TRPM1-promoter luciferase, 24 h; % of positive control, neutral wells = 0; AID 588334, 2011; activation, % at 12.5 µM; 300,000 compounds, 0.75% hits;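 active = mean activation of at least 80% with every replicate also reaching 80%; inconclusive = mean reaches 80% but some replicate falls short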
Wnt bcat act: Wnt/beta-catenin pathway activators, primary screen, cell-based, plate reader, single point; activation, % at 9.35 µM; AID 743398, 2014; Wnt/beta-catenin reporter cell assay, activator; 300,000 compounds, 1.2% hits; in the data active = activation above about 30%, passing the limit was not always enough; inconclusive = no clear call, values can overlap the other calls
PAX8 reporter: inhibitors of PAX8-driven TPO luciferase reporter, primary screen, RMG-I cells, single concentration; SteadyGlo, 24 h; inhibition, % at 12.6 µM; 360,000 compounds, 1.2% hits;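 active = mean replicate inhibition at least 60% with every replicate also reaching 60%; inconclusive = only one of the two criteria is met; inactive = mean below 60% and not all replicates reaching 60%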;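 also: luciferase light reporting Pax8 driven TPO promoter activity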
Hits are given with their value; n = inactive; u = inconclusive; x = not tested or not shown.

SMILES	EWS-Fli block	TRPM1 prom inh	esBAF inh	MITF act	Wnt bcat act	PAX8 reporter
c1ccc2c(NCCc3c[nH]c4ccccc34)c3ccccc3nc2c1	n	88	n	n	n	n
COc1cccc(-c2ccc3c(c2)O[C@H](CN(C)C)[C@H](C)CN([C@H](C)CO)S3(=O)=O)c1	n	x	n	x	x	x
COc1ccc(C(=O)/C=C/c2ccccc2)c(OC)c1	n	n	86.0	n	n	x
CO[C@@H]1CN(C)C(=O)c2ccc(NC(=O)c3nc4ccccc4s3)cc2OC[C@@H](C)NC[C@@H]1C	n	x	n	x	x	x
C[C@@H]1CCCCO[C@@H](CN(C)Cc2ccc(C(F)(F)F)cc2)[C@H](C)CN([C@@H](C)CO)C(=O)c2cc(NC(=O)Nc3ccc4c(c3)OCO4)ccc2O1	n	x	n	x	x	71.6
COc1cccc(/C=N/Nc2ncnc3scc(-c4ccccc4)c23)c1O	x	70	x	n	n	76
COc1ccc2nc(N3C(=O)CNC3=S)sc2c1	n	n	x	x	54	n
Cc1cc(NS(=O)(=O)c2ccc(NC(=O)/C=C/c3ccc(Br)cc3)cc2)no1	n	n	n	n	n	n
C[C@H]1CN([C@@H](C)CO)C(=O)c2cc(NC(=O)CCCCCC(=O)Nc3ccccc3N)ccc2O[C@@H]1CN(C)S(=O)(=O)c1ccccc1	n	x	x	x	x	n
Cc1ccccc1NC(=O)c1cnn(-c2ccccc2)c1C	n	n	75	n	u	n
CCCCCCCCCCOC(=O)Cn1c(COc2ccccc2OC)[n+](C)c2ccccc21	57.1	82.5	n	x	n	70.0
O=C1NC(=S)S/C1=C/c1ccc(N2CCOCC2)o1	x	n	x	n	x	x
Cc1csc2sc(-c3ccnc(SCC(=O)NCc4ccccc4)n3)c(C)c12	55	n	x	x	n	n
CN1CCN(C(=O)C[C@@H]2C[C@H]3c4cc(NC(=O)Cc5ccncc5)ccc4O[C@H]3[C@@H](CO)O2)CC1	n	x	n	x	x	n
Cc1noc(C)c1NC(=O)N(C)C[C@H]1OCCCC[C@@H](C)Oc2ccc(NC(=O)c3ccncc3)cc2C(=O)N([C@@H](C)CO)C[C@@H]1C	n	x	n	x	x	n
CCCNC(=O)N1[C@H](CO)[C@H]2c3ccccc3N(C(=O)NC(C)C)C[C@H]21	n	x	n	x	x	n
CC(=O)Nc1ccc2c(c1)Cc1cc(N3C(=O)C=CC3=O)ccc1-2	n	78	n	n	n	n
C[C@@H]1CN([C@@H](C)CO)C(=O)c2cc(C#CCc3ccccc3)cnc2O[C@H]1CN(C)C(=O)C1CC1	n	x	n	x	x	x
O=C(/C(=C/c1ccc(Cl)cc1)c1nc2ccccc2[nH]1)c1ccccc1	x	83.7	n	n	84.0	x
O=C(CSc1ccc2c(c1)OCCO2)Nc1ccc2c(c1)OCO2	x	n	n	n	n	x
C[C@H]1CN([C@@H](C)CO)S(=O)(=O)c2ccc(/C=C/c3ccccc3)cc2O[C@@H]1CN(C)C(=O)Nc1cccc(F)c1	n	x	n	x	x	62
O=C(c1cc(-c2ccccc2)on1)N1CCCCCC1	n	n	55	141	37	n
CCOc1ccc(C(=O)Nc2cc(C)on2)cc1	x	n	n	n	n	x
O=C1C=C(Nc2ccccc2O)c2ccccc2C1=O	n	100.3	n	n	n	x
CCCN1CCc2[nH]c(=S)[nH]c(=O)c2C1	n	n	x	n	n	72.3
SMILES	EWS-Fli block	TRPM1 prom inh	esBAF inh	MITF act	Wnt bcat act	PAX8 reporter
COc1cc(C)nc(Nc2nc(C)c(C(C)=O)s2)n1	x	n	n	n	x	x
COc1ccc(/C=N/Nc2nc(-c3ccc(C)cc3)c(NC(C)=O)s2)cc1OC	n	n	x	x	n	n
CC(=O)Nc1ccc(-c2csc(Nc3cc(C)ccn3)n2)cc1	n	n	u	n	n	n
CC(=O)c1cccc(-c2ccnc3c2CC(C(=O)NCC2CCOCC2)O3)c1 (stereo not drawn)	66	x	n	x	x	n
Cc1ccc(OCCn2c(=O)n(C)c3ccccc32)cc1	n	n	84.5	n	n	n
CC1(C)CC(N2CCCC2)=CC(=[N+]2CCCCC2)C1	n	n	x	n	n	n
Cc1nn2cc(-c3ccc(Cl)cc3)cnc2c1Cl	n	n	72	126	32	n
O=C(/C=C\c1ccccc1)Nc1nccs1	x	n	x	n	39	n
Cc1ccc(C(=O)CCNc2ccccc2)o1	x	n	52	n	x	x
CCS(=O)(=O)CCSc1nc2ccccc2s1	x	n	n	n	x	x
Cc1ccc(S(=O)(=O)N2C[C@H](O)COC[C@@H]3O[C@@H](CC(=O)NCCN4CCCCC4)CC[C@H]32)cc1	n	x	n	x	x	n
CCOC(=O)c1cnc(SCc2ccc(C(C)(C)C)cc2)nc1N	x	n	n	x	x	x
Nc1nc(-c2c[nH]c3ccccc23)cs1	x	n	n	n	n	n
C[C@@H]1CN([C@@H](C)CO)C(=O)c2cc(NS(=O)(=O)c3cccs3)ccc2O[C@@H](C)CCCCO[C@@H]1CN(C)C(=O)Nc1ccc(F)cc1	n	x	x	x	x	n
Cc1noc(C)c1S(=O)(=O)Nc1ccc2c(c1)C(=O)N([C@H](C)CO)C[C@H](C)[C@H](CN(C)C(=O)Nc1ccc(C(F)(F)F)cc1)OCCCC[C@H](C)O2	n	x	n	x	x	68
N#C/C(=C\c1ccc([N+](=O)[O-])o1)C(=O)Nc1ccc(F)cc1	n	n	x	n	n	n
C[C@@H]1CN([C@@H](C)CO)C(=O)Cc2cc(NC(=O)c3ccncc3)ccc2O[C@H]1CN(C)Cc1ccc(C(=O)Nc2ccccc2N)cc1	n	x	n	x	x	n
Clc1cccc(N/N=C/c2ccc(N3CCOCC3)cc2)c1	n	n	n	u	n	x
CN(C)C(=O)c1ccc(-c2ccc([C@H]3[C@@H](CO)N4C(=O)CN(C(=O)C5CCCC5)C[C@H]34)cc2)cc1	n	x	x	x	x	n
O=C(Nc1ccccc1Cl)c1ccc(C(=O)Nc2ccccc2Cl)cc1	n	n	x	n	n	n
COc1cccc(COc2ccc3c(C)cc(=O)oc3c2)c1	n	n	51.1	114.2	45.8	n
O=C(CCl)N=c1sccn1Cc1ccc(Cl)cc1Cl	n	n	x	n	n	111
CN(C)CC1CCC/C(=C\c2ccc(OC(=O)/C=C/c3ccccc3)cc2)C1=O (stereo not drawn)	n	68.5	n	n	n	x
C=CCn1c2ccccc2c(=O)c2cc(C#Cc3ccccn3)ccc21	n	n	70	124	n	n
O=[N+]([O-])c1cccc(-c2noc(-c3cccs3)n2)c1	n	n	x	n	48.5	n
SMILES	EWS-Fli block	TRPM1 prom inh	esBAF inh	MITF act	Wnt bcat act	PAX8 reporter
CC1CC(Nc2ccccc2)c2ccccc2N1C(=O)c1ccccc1F (stereo not drawn)	63	n	n	n	n	n
Cc1ccccc1NC(=O)Nc1ccc2c(c1)C(=O)N(C)[C@@H]1CC[C@H](CC(=O)O)O[C@H]1CO2	n	x	n	x	x	n
C[C@@H]1CCCCO[C@@H](CN(C)Cc2ccc(C(F)(F)F)cc2)[C@H](C)CN([C@@H](C)CO)C(=O)c2cc(NC(=O)Nc3ccccc3)ccc2O1	n	x	n	x	x	u
Cc1noc(C)c1NC(=O)N[C@@H]1C=C[C@@H](CC(=O)NCCCN(C)C)O[C@@H]1CO	x	x	n	x	x	x
Cc1nn(-c2ccccc2)c(Cl)c1CN(C(=O)CCl)c1ccc(Cl)cc1	x	90.9	x	n	x	99.7
Cc1ccc(SCC(=O)Nc2ccc(N3CCN(c4ccccc4)CC3)c(F)c2)cc1	x	n	n	x	x	x

Assay outcomes deposited in PubChem by Broad Institute.
